The campaign covered roughly 280,000 compounds. About 1,100 (0.39%) were called active. Entries that show only a call come without a potency. Inconclusive results (about 7%) are left out. Calls follow the shape of the dose curve; as a rule, active = well fitted inhibition curve with a large enough effect; inconclusive = small, poorly fitted or top-dose-only effect, or effect the other way; inactive = flat fitted curve, though single readings scatter. The full list was thinned out, with actives kept by preference.
Potency is read from the fitted curve at half-maximal effect.

For this test, the target named is Microtubule-associated protein tau (Homo sapiens) (UniProt P10636). The test is described as follows: qHTS for Inhibitors of Tau Fibril Formation, Fluorescence Polarization. Also: nearly all actives have a fitted effect of over 55% in size. The settings on record: K18 P301L tau heparin fibrillization, Alexa594 FP, 6 h; series mostly up to 57.7 µM. The procedure, abridged: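 FP of Alexa 594-tau after heparin (20 uM) induction. Substrate: human K18 P301L, 15 uM unlabeled, 0.24 uM labeled. Buffer 100 mM sodium acetate pH 7. 6 hr, 37 C.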
Microtubule-associated protein tau (Homo sapiens), sequence (P10636 561-689 P618L limits assumed): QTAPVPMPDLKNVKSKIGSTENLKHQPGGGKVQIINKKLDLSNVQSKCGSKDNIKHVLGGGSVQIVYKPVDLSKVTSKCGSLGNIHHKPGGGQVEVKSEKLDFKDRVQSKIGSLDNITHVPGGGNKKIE
(In general: In qHTS, concentration-response curves come from the screen itself.)
As for `COc1ccc(Cc2nc3ccc(C(=O)NCc4ccccc4C)cc3o2)cc1`, the Potency entry was “inactive”. With `CCC(=O)N1CCc2cc(CNC(=O)Nc3ccccc3Cl)ccc21`, the Potency result was “inactive”. Consider `COc1ccc(CCNC(=O)c2ccc(-n3c(C)cc4c3CCCC4)cc2)cc1OC`, for which the Potency entry was “inactive”. With `COc1ccccc1-c1nnc(SCC(N)=O)o1`, the Potency entry is “inactive”.

Take `CCOc1ccc(-c2nonc2NC(=O)c2oc3ccc(CC)cc3c2C)cc1`: the Potency result was “inactive”. For the compound `COC(=O)c1c(NC(=O)C(C)Oc2ccc(Cl)c(C)c2)sc(C)c1C` (configuration not stated), the Potency entry is “inactive”.

`CCN(CC)c1ccc2c(Nc3ccccc3)c(C=O)c(=O)oc2c1`: the Potency result was “inactive”.

Turning to `COc1ccc(N(CC(=O)NCCc2ccc(Cl)cc2)S(=O)(=O)c2c(C)nn(C)c2C)cc1`, the Potency entry was “inactive”. Take `CCOC(=O)C1CCCN(C(=O)c2ccc(-n3ccc4ccccc43)s2)C1` (configuration not stated): the Potency entry was “inactive”. With `O=c1c(O)c(Br)ccc2c(Br)c(O)c(O)c(O)c12`, the Potency is 10 µM (active). The value for `CC1CCC(NS(=O)(=O)c2ccc3c(c2)n(C)c(=O)c(=O)n3C)CC1` (configuration not stated) was “inactive”. Turning to `O=C(Nc1cccc(NC(=O)c2ccc(Br)cc2)c1)c1ccccc1`, the Potency result was “inactive”. For the compound `O=c1[nH]c2ccccc2n2c(-c3ccccc3)nnc12`, the Potency was 14.1 µM (active). With `Cc1ccc(-c2nn(-c3ccccc3)cc2C(=O)Nc2cccc(S(=O)(=O)N3CCOCC3)c2)cc1`, the Potency is 14.1 µM (active). On to `CCc1cccc(NC(=O)CSc2nccn2C)c1`, for which the Potency result is “inactive”. As to `Cc1ccc(CNS(=O)(=O)c2ccc(C(=O)N(C)C)s2)cc1`, the Potency result was “inactive”. The value for `O=C(CCCN1C(=O)/C(=C/c2ccccc2)SC1=S)Nc1ccc(O)cc1` was “inactive”; that for `COc1cc(/C=N/NC(=O)c2ccccc2)ccc1OS(=O)(=O)c1ccccc1` was 35.5 µM (active); that for `CCOC(=O)c1cccc(NS(=O)(=O)c2cc(-c3cnc(C)o3)ccc2OC)c1` was “inactive”. As for `CCOC(=O)N1CCc2c(sc(NCc3cccc(F)c3)c2C(=O)Nc2ccccc2OCC)C1`, the Potency result is “inactive”. For `COc1ccc(C(=O)Nc2ccccc2C(=O)N/N=C/c2ccc(O)c(OC)c2)cc1`, the Potency entry is “inactive”. The same measure for `COC(=O)c1sccc1S(=O)(=O)N(CC(=O)Nc1ccc(C)c(F)c1)c1ccc(C)c(C)c1`: “inactive”; for `Cc1ccc(Cn2c(C)c3cnn(CC(=O)NCc4ccccc4)c(=O)c3c2C)cc1`: “inactive”. The same measure for `COc1ccccc1/C=C/c1nc(C#N)c(NC(C)c2ccccc2)o1` (configuration not stated): “inactive”; for `COc1ccc(N2CCN(C(=O)C3CCCN(C(=O)c4cc5sccc5n4C)C3)CC2)cc1` (configuration not stated): “inactive”. `COc1ccc(C)cc1NC(=O)COCc1cc(-c2cccs2)on1`: the Potency entry was “inactive”.

As for `CCN1CCc2nc3sc(C(=O)Nc4ccccc4OC(F)(F)F)c(N)c3cc2C1`, the Potency entry is “inactive”. `COC(=O)c1ccccc1NC(=O)c1ccc2c(=O)n3c(nc2c1)CCCCC3`: the Potency result is “inactive”. For `O=[N+]([O-])c1ccc(N=Cc2c(O)ccc3ccccc23)cc1`, the Potency result is “inactive”. Take `Cc1cccc(Nc2cc(C)nc(-n3nc(C)cc3C)n2)c1`: the Potency entry is “inactive”. With `Cc1ccccc1CNC(=O)c1cccc(NC(=O)c2nsc3ccccc23)c1`, the Potency result is “inactive”. For `Cc1ccc(OCCSc2nc3ccc(NC(=O)COc4ccc(C)cc4)cc3s2)cc1`, the Potency result is “inactive”.

On to `O=C(CSc1nnnn1-c1ccc(O)cc1)N1N=C(c2ccc3ccccc3c2)CC1c1ccccc1` (configuration not stated), for which the Potency is 25.1 µM (active).

Take `COc1ccc(Cl)cc1NC(=O)C(C)Sc1nc2c(c(=O)[nH]1)CCCC2` (configuration not stated): the Potency result was “inactive”.

For `COc1ccc(OC)c(NC(=O)CSc2nc3ccccc3nc2N2CCCCC2)c1`, the Potency result was “inactive”.

Turning to `COc1ccc(NC(=O)Nc2ccc3nsnc3c2)cc1`, the Potency entry was “inactive”. As to `Cn1ccc(NC(=O)Nc2ccc(Cl)cc2)n1`, the Potency entry was “inactive”.

As for `Cc1ccc(NC(=O)Nc2cc(-c3ccccc3)nn2C)cc1Cl`, the Potency is 14.1 µM (active). The same measure for `O=C(CCCn1c(=O)c2cccn2c2cccnc21)NCc1ccc(F)cc1`: “inactive”; for `COc1ccc(Cn2c(=O)c3oc4ccccc4c3n(CC(=O)Nc3ccc(F)cc3F)c2=O)cc1`: “inactive”. The same measure for `CC(C)c1ccc(NS(=O)(=O)c2ccc3[nH]cc(C(=O)NC4CCCC4)c(=O)c3c2)cc1`: 11.2 µM (active); for `CCN(CC(=O)NCCc1ccccc1)S(=O)(=O)c1ccccc1`: “inactive”; for `CN(C)N=Nc1ccc2nc[nH]c2c1`: 8.91 µM (active).

`Cn1sc(=O)c2cc(S(=O)(=O)NC3CC3)ccc21`: the Potency was 28.2 µM (active).

As for `CCc1ccc(NC(=O)CN2CCSc3ccc(S(=O)(=O)N4CCCC4)cc32)cc1`, the Potency entry is “inactive”.

With `O=C1C(Cl)=C(N2CCOCC2)C(=O)N1c1ccccc1`, the Potency is 28.2 µM (active). In the case of `CCOC(=O)c1cnc2[nH]c3ccccc3n2c1=O`, the Potency entry is “inactive”. For `Cc1cc(C)c(NC(=O)CCc2c(C)nc3c(c(C)nn3C(C)(C)C)c2C)c(C)c1`, the Potency result is “inactive”. As to `Brc1ccc2c(c1)NC(c1cccnc1)=NC(c1ccccc1)=N2`, the Potency entry was “inactive”. Consider `CCOC(=O)c1ccc(NC2=CC(c3ccc(OCC)cc3)N(c3ccc(C(=O)OCC)cc3)C2=O)cc1` (configuration not stated), for which the Potency result was “inactive”.

On to `Cc1ccc2sc(N(Cc3cccnc3)C(=O)C3COc4ccccc4O3)nc2c1C` (configuration not stated), for which the Potency result is “inactive”. With `c1ccc(-n2nnnc2N2CCOCC2)cc1`, the Potency entry was “inactive”.

In the case of `Cc1cc(C)c2oc(C(=O)Nc3ccc(S(=O)(=O)N(C)c4ccccc4)cc3)cc(=O)c2c1`, the Potency result is “inactive”. On to `COCCn1c(SCC(=O)c2cc(C)ccc2C)nc2cc(C(=O)NC3CCCC3)ccc2c1=O`, for which the Potency result is “inactive”.

Turning to `CCOc1ccc(CNC(=O)Cn2cc3c(n2)-c2c(oc(C(=O)N4CCCC4)c2C)CC3)cc1`, the Potency entry is “inactive”. In the case of `Cc1cccc(CC(=O)N2CC(=O)Nc3ccc(F)cc3C2c2ccccc2)c1` (configuration not stated), the Potency entry is “inactive”.

Turning to `O=C(O)/C=C/c1cn(-c2ccccc2)nc1-c1cccs1`, the Potency result is “inactive”.

On to `CCCOc1ccc(NC(=O)CC2C(=O)N(c3ccccc3)C(=O)N2Cc2ccco2)cc1` (configuration not stated), for which the Potency entry is “inactive”. With `COc1ccc(-c2nn(-c3ccccc3)cc2/C=C\C(=O)Nc2ccc(C(=O)O)cc2)cc1`, the Potency entry was “inactive”. In the case of `Cc1cccc2nc(-c3ccc(Cl)s3)c(Nc3ccc4c(c3)OCCO4)n12`, the Potency result is “inactive”. With `CC(C)S(=O)(=O)c1csc(NC(=O)Nc2ccc(Cl)cc2)c1Cl`, the Potency is 31.6 µM (active). On to `COc1ccc(NS(=O)(=O)c2ccc(Oc3c(C#N)cccc3C#N)cc2)cc1`, for which the Potency entry was “inactive”. The value for `CC(C)c1ccc2oc(-c3cc(NC(=O)c4cccs4)ccc3Cl)nc2c1` was 12.6 µM (active); that for `Cc1ccnc(SCC(N)=O)n1` was “inactive”; that for `O=C(CSc1nnnn1-c1ccc(O)cc1)c1ccc(F)cc1` was “inactive”. On to `COc1ccc(-c2noc(-c3ccc(N4CCN(c5ccccc5)CC4)c([N+](=O)[O-])c3)n2)cc1OC`, for which the Potency entry is “inactive”. Take `Cc1cc(C)c2sc(NC(=O)c3ccc(S(=O)(=O)N4CCCC4)cc3)nc2c1`: the Potency result was “inactive”. Consider `CC(=O)c1cccc(Nc2ccc3cc(S(=O)(=O)N4CCC(C)CC4)ccc3n2)c1`, for which the Potency is 12.6 µM (active).

On to `Cc1cc(C)c2oc(C(=O)Nc3c(C(=O)Nc4ccccc4)oc4ccccc34)cc(=O)c2c1`, for which the Potency entry is “inactive”. The value for `Cc1ccc(NC(=O)C2CCN(S(=O)(=O)c3cc(-c4noc(C)n4)ccc3C)CC2)c(C)c1` was “inactive”; that for `Cc1ccc(-c2nnc(-c3ccc(NC(=O)c4cccs4)cc3)o2)cc1` was “inactive”. On to `CCN(CC)CC(=O)c1c[nH]c2ccc(OC)cc12`, for which the Potency entry is “inactive”. As to `O=C(Nc1ccccc1)Nc1nnc(COc2ccccc2F)s1`, the Potency is 14.1 µM (active). With `CC(=O)c1cccc(S(=O)(=O)N2CCC(n3nnc4cc(F)ccc43)CC2)c1`, the Potency result was “inactive”. Consider `O=C(Nc1ccc2ccccc2c1)Nc1ccc2snnc2c1`, for which the Potency is 11.2 µM (active). For the compound `Cc1ccc2nc(N3CCN(c4cccc(Cl)c4)CC3)c3nnnn3c2c1`, the Potency entry is “inactive”. Regarding `COc1ccc(-c2csc(NC3OC(=O)c4ccccc43)n2)cc1` (configuration not stated), the Potency entry was “inactive”. The same measure for `Cc1ccc(N(CC(=O)NCC(C)c2ccccc2)S(=O)(=O)N(C)C)cc1` (configuration not stated): “inactive”; for `Cc1nnc(N2CCC(C(=O)Nc3ccc(F)cc3)CC2)c2nn(-c3ccc(Cl)cc3)c(C)c12`: “inactive”; for `CCOC(=O)C1=C(C)N=c2s/c(=C\C(=O)OC)c(=O)n2C1c1ccc(OC)cc1` (configuration not stated): “inactive”. Regarding `CC1CN(C(=O)N2CCC(C(=O)NCc3ccco3)CC2)c2cc(Cl)ccc2O1` (configuration not stated), the Potency result was “inactive”.

Take `O=C1CCCC2=C1C(c1ccccc1)n1c(s/c(=C/c3cccc(F)c3)c1=O)=N2` (configuration not stated): the Potency result was “inactive”. For `COc1ccc(/C=C2\SC(=S)N(CC(=O)NNC(=O)c3ccncc3)C2=O)cc1`, the Potency entry was “inactive”. The value for `Cc1cc(NC(=O)Nc2ccccc2)n(-c2ccccc2)n1` was “inactive”.

With `CCN1C(=O)c2ccccc2S(=O)c2ccc(C(=O)NCc3ccc(F)cc3)cc21` (configuration not stated), the Potency entry is “inactive”.

`O=C(CSc1nc(-c2cccc(F)c2)[nH]c1-c1ccccc1)Nc1ccc2c(c1)OCO2`: the Potency entry was “inactive”. Consider `COc1ccc(-c2csc(-c3c(N)c(C(=O)c4ccc(OC)c(OC)c4)n4ccccc34)n2)cc1`, for which the Potency entry is “inactive”. In the case of `CNc1nc(-c2ccccc2OC)nc2ccccc12`, the Potency entry is “inactive”. Take `Cc1ccc2cccc(NC(=O)c3ccc(OC(C)C)cc3)c2n1`: the Potency entry is “inactive”. Take `Cc1ccc2oc3c(c(=O)c2c1)C(c1ccc([N+](=O)[O-])cc1)N(CCCN1CCOCC1)C3=O` (configuration not stated): the Potency entry was “inactive”. Consider `FC(F)(F)c1cc(Nc2nc3ccccc3c3nncn23)ccc1Cl`, for which the Potency was 10 µM (active). For `Cc1nn(C)c2c1c(C(F)(F)F)cc(=O)n2C(C)C(=O)NCc1ccc(Cl)cc1` (configuration not stated), the Potency result was “inactive”. Consider `CC(C)Cn1c(=O)c2ccccc2n2c(-c3cccc(Cl)c3)nnc12`, for which the Potency entry was “inactive”.

Regarding `CC(C)(C)OC(=O)N1CCC(c2c(C(=O)Nc3ccc4c(c3)OCO4)cnn2-c2ccccc2)CC1`, the Potency result was “inactive”.

As to `O=C(O)c1ccc(NC(=O)c2cn(-c3ccccc3)nc2-c2ccc(Cl)cc2)cc1`, the Potency entry is “inactive”. In the case of `O=C(CSc1nc(Nc2ccc(F)c(F)c2)c2ccccc2n1)c1ccc(Cl)cc1`, the Potency result was “inactive”.

With `COc1ccccc1C(=O)NCCn1cc(SCc2ccccc2Cl)c2ccccc21`, the Potency entry was “inactive”.

Values taken from PubChem BioAssay AID1468 (National Center for Advancing Translational Sciences (NCATS), 2008).
